PubChem BioAssay (NCI)
This is part of a sample that, as a whole, favours compounds with a hit. Of some 83,000 tested, about 20% had one in any assay.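 Cells were grown in 96-well plates and exposed to the test compound at a single concentration for 48 hours; results are reported as percent growth, with values below 10 considered active.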 Unmarked numbers belong to inactive results. Calls of active or inactive are those of the source.

Each compound was assayed on HL-60(TB) leukemia (assay: NCI-60 one-dose screen, 48 h (100 = growth as untreated, 0 = no growth, -100 = all killed)). Details: 10 µM unless noted.

| Structure (SMILES) | growth |
| --- | --- |
| Cc1nc2ccccc2c(/C=C/c2ccccc2)c1C(=O)/C=C/c1ccc(Cl)cc1 | 1.63% (active) |
| O=S(=O)(Nc1ccc(OC(F)F)cc1)c1ccc(-c2cnc(C3CC3)o2)cc1 | 64.7% |
| O=C1N=c2ccccc2=C1c1sc(=S)n(C2CC(=O)N(c3ccc(Cl)cc3)C2=O)c1O (stereo not given) | 101% |
| COc1ccc(C(=O)Cn2cnc3c(Nc4cc(C(=O)Nc5ccc(N6CCN(CCO)CC6)cc5)ccc4C)ncnc32)cc1 | 83.6% |
| COc1cc(-c2cc3ncccc3c3nc(OCCN(C)C)c4cccnc4c23)cc(OC)c1OC | 36.9% |
| Nc1ccc(C2=NN(C(=O)c3cc(-c4ccc(Cl)cc4)nc4ccccc34)C(c3ccccc3)C2)cc1 (stereo not given) | -6.07% (active) |
| Oc1cccc(CCc2ccc(Oc3cc(CCc4cccc(O)c4)cc(O)c3O)cc2)c1 | 15.3% |
| CC(=O)C1CC(C)CCC1C(C)C (stereo not given) | 58.7% |
| CCCCCCCCC(=O)OCCCC(CCC(CCC1CCCO1)OC(=O)CCCCCCCC)OC(=O)CCCCCCCC (stereo not given) | 89% |
| O=[N+]([O-])c1ccc(Oc2cc(Cl)c(Cl)cc2Cl)c(C(F)(F)F)c1 | 104% |
| COc1ccccc1/C=C\C(=O)c1ccccc1 | 48.3% |
| C=C1C(=O)O[C@H]2[C@H]1CC/C(C(=O)NCCCCCCCCNC(=O)/C1=C/CC[C@@]3(C)O[C@H]3[C@H]3OC(=O)C(=C)[C@@H]3CC1)=C\CC[C@@]1(C)O[C@@H]21 | 6.59% (active) |
| CCOC(=O)c1cc(C#N)n2ccc3ccccc3c12 | 92.1% |
| Cc1ccc(S(=O)(=O)NCCN2c3nc4ccccc4cc3Sc3cc4ccccc4nc32)cc1 | 94.4% |
| C#CCN(Cc1ccc2nc(N)[nH]c(=O)c2c1)c1ccc(C(=O)NC(CCC(=O)O)C(=O)O)cc1 (stereo not given) | 43.6% |
| COc1ccc(-c2cc(-c3cccnc3)nc3sc4c(=O)n(-c5ccc(C)cc5)cnc4c23)cc1OC | 107% |
| Cc1ccc(-n2nc3c(c(C#N)c2=O)CC(c2ccccc2Cl)C([N+](=O)[O-])=C3O)cc1 (stereo not given) | 96% |
| CC1=CNNc2c3ncnc-3ncn21 | 99.8% |
| O=c1ccc2nc(C(F)(F)F)nn(-c3ccccc3)c-2c1 | -36.6% (active) |
| COc1cc(C2=Nc3c/c(=C\c4c(O)[nH]c5ccc(Cl)cc45)ccc3=N2)cc(OC)c1OC | 11.8% |

| Structure (SMILES) | growth |
| --- | --- |
| COc1ccc(OC)c(NC(=O)c2sc3nc4c(cc3c2N)C(=O)CCC4)c1 | 88.4% |
| Clc1ccc(/C=C/c2ccccn2)c(Cl)c1 | 86% |
| COc1ccc(-c2nc(SCC(=O)Nc3nc4ccc(C)cc4s3)[nH]c(=O)c2C#N)cc1OC | 105% |
| Nc1ccn(C2CC(N)C(CO)O2)c(=O)n1 (stereo not given) | 84.6% |
| O=C(O)c1cccc2c1Cc1cc([N+](=O)[O-])ccc1-2 | 120% |
| COc1ccc2nc3cc(Cl)ccc3c(Nc3ccc(O)c(CN4CCCC4)c3)c2c1 | -51% (active) |
| COc1ccc(C(Cn2ccnc2)Sc2ccc(Cl)c(Cl)c2)cc1 (stereo not given) | 70.7% |
| Nc1ccc2c3c(cccc13)-c1ccccc1-2 | 4.53% (active) |
| Fc1cc(F)cc(C(c2c[nH]c3ccccc23)c2c[nH]c3ccccc23)c1 | 147% |
| CCCCCCCCCCCCCC1=NC(C)(C)CN1C(C)C | -66.7% (active) |
| O=C(Nc1ccncc1)C(=O)c1cn(S(=O)(=O)c2cccc(Cl)c2F)c2ccccc12 | 68.5% |
| COc1ccc(/C(=N\O)c2cc(OC)c(OC)c(OC)c2)c(OC)c1N | -23.8% (active) |
| O=C1NCC2CCCC1C2 (stereo not given) | 98.6% |
| Nc1cc(Br)c(-c2nnc(CCC(=O)c3nc4ccccc4[nH]3)o2)c(Br)c1 | 88% |
| Cc1ccc(N(C(=O)CCc2c[nH]c3ccccc23)[C@H](C(=O)Nc2ccc(Cl)cc2)c2cccc([N+](=O)[O-])c2)cc1 | 70.7% |
| CC(=O)c1cc2c(N)c(C(=O)Nc3cccc(Cl)c3)sc2nc1C | 48.9% |
| Cc1ccc(Cc2cnc(NC(=O)/C=C/c3ccc(C)o3)s2)cc1 | -33% (active) |
| COc1cc(/C=N\Nc2ccccc2)ccc1OC(=O)c1ccccc1 | -10.8% (active) |
| COc1ccc(C2=NN(C(C)=O)C(c3ccc(Oc4ccnc5cc(Cl)ccc45)c(OC)c3)C2)cc1 (stereo not given) | 78.4% |
| c1ccc2cc(-c3n(Cc4ccc5ccccc5n4)c4ccccc4[n+]3Cc3ccc4ccccc4n3)ccc2c1 | -55.1% (active) |
